According to PubChem BioAssay (NCI):
Values joined by “and” are separate entries in the source; they are usually repeats but may differ in a detail not shown here. Equal entries are not always repeated. About 83,000 compounds went through this panel and 20% of them were active in at least one assay; those are over-represented in the sample as a whole.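 Compound tested at a single concentration for 48 hours in 96-well plates; a percent growth value below 10 was scored as active.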 Active and inactive are the calls of the source.

How the values were obtained:
Assay in all cases: NCI-60 one-dose screen, 48 h (100 = growth as untreated, 0 = no growth, -100 = all killed)
Details in all cases: 10 µM unless noted
SK-MEL-2 melanoma = tested on: SK-MEL-2 melanoma
EKVX NSCLC = tested on: EKVX NSCLC
SN12C renal = tested on: SN12C renal
UO-31 renal = tested on: UO-31 renal
TK-10 renal = tested on: TK-10 renal
ACHN renal = tested on: ACHN renal
CAKI-1 renal = tested on: CAKI-1 renal
A498 renal = tested on: A498 renal
CCRF-CEM leukemia = tested on: CCRF-CEM leukemia
MOLT-4 leukemia = tested on: MOLT-4 leukemia

Measured: growth

COc1ccc2oc3cc(NCCN(C)C)ccc3c(=O)c2c1
inactive: SK-MEL-2 melanoma 108% and 107% | EKVX NSCLC 85.9% | SN12C renal 81.7% and 64.2% | UO-31 renal 82.9% and 67.4% | TK-10 renal 106% and 98.9% | ACHN renal 74.5% and 58.9% | CAKI-1 renal 77.2% and 63.5% | A498 renal 121% and 85.7% | CCRF-CEM leukemia 70.3% | MOLT-4 leukemia 80.3% and 50.9%

CC1OS(=O)OC1C (centres undefined)
inactive: SK-MEL-2 melanoma 91.4% and 111% | EKVX NSCLC 100% | SN12C renal 95.8% and 95.4% | UO-31 renal 96.1% | TK-10 renal 99.8% and 107% | ACHN renal 91.9% and 103% | CAKI-1 renal 96.7% and 89.1% | A498 renal 101% and 105% | CCRF-CEM leukemia 96.2% | MOLT-4 leukemia 81% and 113%

O=C(c1ccncc1)c1c(Cc2ccccc2)ccc2ccccc12
inactive: SK-MEL-2 melanoma 69.7% | EKVX NSCLC 66.5% | SN12C renal 90.6% | UO-31 renal 64.5% | TK-10 renal 107% | ACHN renal 93.8% | CAKI-1 renal 73.8% | A498 renal 104% | CCRF-CEM leukemia 103% | MOLT-4 leukemia 94.6%

O=C(O)c1ccc2c3ccc(C(=O)O)c4c(C(=O)O)ccc(c5ccc(C(=O)O)c1c25)c43
inactive: SK-MEL-2 melanoma 91.3% | EKVX NSCLC 101% | SN12C renal 101% | UO-31 renal 85.8% | TK-10 renal 117% | ACHN renal 107% | CAKI-1 renal 80% | A498 renal 108% | CCRF-CEM leukemia 111% | MOLT-4 leukemia 106%

OCCSc1ccc(Cl)cc1
inactive: SK-MEL-2 melanoma 109% and 90.7% | EKVX NSCLC 100% and 89.4% | SN12C renal 104% and 93% | UO-31 renal 95.9% and 85.7% | TK-10 renal 87.7% | ACHN renal 99.6% and 95.1% | CAKI-1 renal 107% and 91.1% | A498 renal 107% and 88.9% | CCRF-CEM leukemia 119% and 96.7% | MOLT-4 leukemia 118% and 91.7%

CNc1ccc(Cl)cc1S(=O)(=O)c1ccccc1[N+](=O)[O-]
inactive: SK-MEL-2 melanoma 103% and 85.6% | EKVX NSCLC 103% and 94.5% | SN12C renal 89.8% and 98.3% | UO-31 renal 91.8% and 92.6% | TK-10 renal 99.7% and 95% | ACHN renal 107% and 97.9% | CAKI-1 renal 84.6% and 41.1% | A498 renal 118% | CCRF-CEM leukemia 84.9% and 93.3% | MOLT-4 leukemia 85.6% and 103%

O=[N+]([O-])c1ccc(N2CCN=N2)cc1
inactive: SK-MEL-2 melanoma 92.2% | EKVX NSCLC 85.7% | SN12C renal 88.9% | UO-31 renal 64.3% | TK-10 renal 85.5% | ACHN renal 64.9% | CAKI-1 renal 79.4% | A498 renal 72.3% | CCRF-CEM leukemia 91.2% | MOLT-4 leukemia 90.8%

C=CCN1C(=O)c2ccccc2C1=O
inactive: SK-MEL-2 melanoma 101% | EKVX NSCLC 104% | SN12C renal 87.4% | UO-31 renal 78.3% | TK-10 renal 98.3% | ACHN renal 102% | CAKI-1 renal 93.2% | A498 renal 92% | CCRF-CEM leukemia 93.3% | MOLT-4 leukemia 102%

CC1=CC(=O)C=CC1=Nc1ccc(N(C)C)cc1
active: EKVX NSCLC -44.9% | CCRF-CEM leukemia -28.7%
inactive: SK-MEL-2 melanoma 44.6% | SN12C renal 90.6% and 46.4% | UO-31 renal 65.6% and 50.7% | TK-10 renal 126% and 115% | ACHN renal 96.6% and 55.3% | CAKI-1 renal 87.1% and 67.3% | A498 renal 92.7% and 121% | MOLT-4 leukemia 50.4% and 12%

CC(=O)Oc1ccc(C2(c3ccc(OC(C)=O)cc3)C(=O)Nc3ccccc32)cc1
inactive: SK-MEL-2 melanoma 90.4% and 80.7% | EKVX NSCLC 86% and 85.8% | SN12C renal 17.7% and 16% | UO-31 renal 81.9% and 85.4% | TK-10 renal 18.3% and 35.6% | ACHN renal 67.6% and 63% | CAKI-1 renal 68.2% and 77.4% | A498 renal 107% and 111% | CCRF-CEM leukemia 97.9% and 86.7% | MOLT-4 leukemia 71.4% and 97.6%

O=C1C=CC[C@H](/C=C/c2ccccc2)O1
active: SK-MEL-2 melanoma -21.8% and -43.1% | A498 renal -18.3% and -10.1% | MOLT-4 leukemia 3.44% and -22.1%
inactive: EKVX NSCLC 54.5% and 56.3% | UO-31 renal 38.8% and 41% | TK-10 renal 41.7% and 22.3%
12.5% (inactive) and -3.54% (active): CCRF-CEM leukemia
11.4% (inactive) and 2.9% (active): CAKI-1 renal
55.6% (inactive) and 9.16% (active): SN12C renal

CN(C)CC(CN(C)C)C(O)c1ccccc1 (centres undefined)
inactive: SK-MEL-2 melanoma 94.4% | EKVX NSCLC 96.1% | SN12C renal 103% | UO-31 renal 96.1% | TK-10 renal 89.5% | CAKI-1 renal 98.2% | A498 renal 109% | CCRF-CEM leukemia 104%

CCC(C)NC(=O)c1ccccc1C (centres undefined)
inactive: SK-MEL-2 melanoma 104% | EKVX NSCLC 91.2% | SN12C renal 96.5% | UO-31 renal 94.2% | TK-10 renal 99.3% | CAKI-1 renal 95.3% | A498 renal 89.2% | CCRF-CEM leukemia 103% | MOLT-4 leukemia 114%

O=C(N=C1C(=O)C2(CCCCC2)C2(N=C(c3ccccc3)OC2=O)C12CCCCC2)c1ccccc1 (centres undefined)
inactive: SK-MEL-2 melanoma 76% | EKVX NSCLC 70.5% | SN12C renal 77.8% | UO-31 renal 58.5% | TK-10 renal 86.2% | CAKI-1 renal 70.9% | A498 renal 98.2% | CCRF-CEM leukemia 37.4% | MOLT-4 leukemia 50.5%

Oc1cccnc1CN1CCOCC1
inactive: SK-MEL-2 melanoma 97.5% and 132% | EKVX NSCLC 105% and 91.9% | SN12C renal 104% and 95.6% | UO-31 renal 78.4% and 88.4% | TK-10 renal 110% and 109% | CAKI-1 renal 105% and 89.2% | A498 renal 112% | CCRF-CEM leukemia 103% and 88.7% | MOLT-4 leukemia 99.1% and 107%
